{"source": "paper PMC7862700", "about": "“An all-to-all approach to the identification of sequence-specific readers for epigenetic DNA modifications on cytosine”", "assay_in_all_cases": "DAPPL (digital affinity profiling via proximity ligation, sequencing); 10 mM Tris-HCl pH 7.5, 50 mM NaCl, 1 mM DTT, 4% glycerol, room temperature, 30 min; GST-TFs on glutathione beads, 16-mer random dsDNA library, 0.1% formaldehyde crosslink after washing; high values mean tight binding", "key": {"[1]": {"target": "T1, FLI1 (Homo sapiens, UniProt Q01543 1-452)", "T1 sequence": "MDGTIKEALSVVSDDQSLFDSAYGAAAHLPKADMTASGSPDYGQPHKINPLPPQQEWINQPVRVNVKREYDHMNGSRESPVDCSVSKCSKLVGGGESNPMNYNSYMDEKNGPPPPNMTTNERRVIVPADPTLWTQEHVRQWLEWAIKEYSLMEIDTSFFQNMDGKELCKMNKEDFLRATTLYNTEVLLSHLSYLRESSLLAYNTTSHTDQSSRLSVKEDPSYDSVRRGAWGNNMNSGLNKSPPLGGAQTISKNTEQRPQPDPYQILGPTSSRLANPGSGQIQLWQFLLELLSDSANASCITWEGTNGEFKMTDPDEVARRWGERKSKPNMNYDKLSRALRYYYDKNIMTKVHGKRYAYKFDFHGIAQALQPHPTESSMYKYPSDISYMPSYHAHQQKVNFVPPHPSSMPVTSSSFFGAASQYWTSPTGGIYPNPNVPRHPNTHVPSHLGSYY", "conditions": "protein: recombinant; tags: N-terminal GST; dsDNA, one strand shown", "procedure,_shortened": "(§1)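 Binding signal is defined as a hexamer's read frequency for one factor over its frequency for the tag-only sample. To obtain reads, GST-fused human transcription factors were expressed in yeast, captured on glutathione beads, barcoded with DNA and pooled with that sample. Pools met 200 nmole of a 16-mer random double-stranded DNA library in Tris/NaCl/DTT/glycerol buffer for 30 min at room temperature before washing, 0.1% formaldehyde crosslinking, proximity ligation (BsaI/T4 ligase, 1 h, 37 °C), PCR and Illumina NextSeq500 sequencing.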"}, "[2]": {"target": "ELF1 (Homo sapiens, UniProt P32519 1-619)", "sequence (P32519 whole entry)": "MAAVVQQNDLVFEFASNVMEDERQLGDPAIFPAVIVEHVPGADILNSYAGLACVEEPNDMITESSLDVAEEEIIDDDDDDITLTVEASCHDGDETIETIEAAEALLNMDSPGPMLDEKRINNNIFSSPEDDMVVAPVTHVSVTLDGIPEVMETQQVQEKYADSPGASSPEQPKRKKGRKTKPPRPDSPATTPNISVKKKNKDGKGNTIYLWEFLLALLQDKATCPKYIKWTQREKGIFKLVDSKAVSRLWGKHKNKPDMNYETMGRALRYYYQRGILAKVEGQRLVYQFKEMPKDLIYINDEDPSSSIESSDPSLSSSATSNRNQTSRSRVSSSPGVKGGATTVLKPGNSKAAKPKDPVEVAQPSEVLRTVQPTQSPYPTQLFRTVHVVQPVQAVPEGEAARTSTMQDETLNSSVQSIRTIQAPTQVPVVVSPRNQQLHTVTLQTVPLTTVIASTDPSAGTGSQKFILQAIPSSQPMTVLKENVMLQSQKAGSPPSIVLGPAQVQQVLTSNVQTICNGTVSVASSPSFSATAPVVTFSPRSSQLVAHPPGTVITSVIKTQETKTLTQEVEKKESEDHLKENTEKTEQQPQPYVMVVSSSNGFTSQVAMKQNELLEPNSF", "conditions": "protein: recombinant; tags: N-terminal GST; dsDNA, one strand shown", "procedure,_shortened": "as §1"}, "[3]": {"target": "T2, SPIC (Homo sapiens, UniProt Q8N5J4 1-248)", "T2 sequence": "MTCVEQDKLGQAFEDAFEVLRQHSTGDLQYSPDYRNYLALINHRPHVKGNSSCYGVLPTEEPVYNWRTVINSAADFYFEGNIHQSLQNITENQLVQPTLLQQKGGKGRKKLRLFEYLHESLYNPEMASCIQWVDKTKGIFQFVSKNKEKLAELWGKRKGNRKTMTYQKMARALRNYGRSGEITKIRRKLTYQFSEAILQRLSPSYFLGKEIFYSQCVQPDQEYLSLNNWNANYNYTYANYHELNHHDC", "conditions": "protein: recombinant; tags: N-terminal GST; dsDNA, one strand shown", "procedure,_shortened": "as §1"}, "[4]": {"target": "T3, ETV2 (Homo sapiens, UniProt O00321 1-342)", "T3 sequence": "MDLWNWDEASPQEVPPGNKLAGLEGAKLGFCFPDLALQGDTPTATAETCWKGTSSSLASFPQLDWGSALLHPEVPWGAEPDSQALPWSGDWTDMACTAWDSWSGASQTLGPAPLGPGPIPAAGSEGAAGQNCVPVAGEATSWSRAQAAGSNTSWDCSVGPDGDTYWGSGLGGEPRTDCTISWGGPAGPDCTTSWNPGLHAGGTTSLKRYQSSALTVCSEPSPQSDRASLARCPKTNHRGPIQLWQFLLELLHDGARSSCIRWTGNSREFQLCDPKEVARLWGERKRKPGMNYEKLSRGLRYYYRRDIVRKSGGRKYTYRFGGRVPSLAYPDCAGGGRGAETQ", "conditions": "protein: recombinant; tags: N-terminal GST; dsDNA, one strand shown", "procedure,_shortened": "as §1"}, "[5]": {"target": "T4, ERF (Homo sapiens, UniProt P50548 1-548)", "T4 sequence": "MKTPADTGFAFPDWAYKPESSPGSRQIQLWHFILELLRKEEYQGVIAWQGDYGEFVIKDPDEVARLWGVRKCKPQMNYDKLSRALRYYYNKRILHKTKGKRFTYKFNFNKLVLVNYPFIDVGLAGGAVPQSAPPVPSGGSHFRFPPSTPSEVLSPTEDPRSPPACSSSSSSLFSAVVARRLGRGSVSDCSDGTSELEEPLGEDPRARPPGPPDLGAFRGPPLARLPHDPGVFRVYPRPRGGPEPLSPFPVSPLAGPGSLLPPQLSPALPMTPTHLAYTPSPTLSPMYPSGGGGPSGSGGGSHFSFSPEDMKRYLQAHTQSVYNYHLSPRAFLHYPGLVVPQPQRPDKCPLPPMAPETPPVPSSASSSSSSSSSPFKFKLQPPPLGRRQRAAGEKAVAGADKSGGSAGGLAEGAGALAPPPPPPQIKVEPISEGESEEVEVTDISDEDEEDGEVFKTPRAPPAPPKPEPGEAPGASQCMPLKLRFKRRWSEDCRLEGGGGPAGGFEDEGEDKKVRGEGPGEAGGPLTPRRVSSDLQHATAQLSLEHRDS", "conditions": "protein: recombinant; tags: N-terminal GST; dsDNA, one strand shown", "procedure,_shortened": "as §1"}, "[6]": {"target": "T5, ETV3L (Homo sapiens, UniProt Q6ZN32 1-361)", "T5 sequence": "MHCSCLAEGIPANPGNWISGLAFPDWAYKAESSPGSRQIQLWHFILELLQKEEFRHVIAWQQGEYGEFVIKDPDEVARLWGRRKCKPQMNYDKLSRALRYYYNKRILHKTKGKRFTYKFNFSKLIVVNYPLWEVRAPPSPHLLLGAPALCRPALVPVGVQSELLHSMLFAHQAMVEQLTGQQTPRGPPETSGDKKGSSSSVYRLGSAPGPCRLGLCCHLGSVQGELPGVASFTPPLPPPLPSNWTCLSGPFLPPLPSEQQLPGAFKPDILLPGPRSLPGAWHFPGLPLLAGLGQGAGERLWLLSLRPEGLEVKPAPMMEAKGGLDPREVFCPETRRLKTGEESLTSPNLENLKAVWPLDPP", "conditions": "protein: recombinant; tags: N-terminal GST; dsDNA, one strand shown", "procedure,_shortened": "as §1"}, "[7]": {"target": "T6, ETV7 (Homo sapiens, UniProt Q9Y603 1-341)", "T6 sequence": "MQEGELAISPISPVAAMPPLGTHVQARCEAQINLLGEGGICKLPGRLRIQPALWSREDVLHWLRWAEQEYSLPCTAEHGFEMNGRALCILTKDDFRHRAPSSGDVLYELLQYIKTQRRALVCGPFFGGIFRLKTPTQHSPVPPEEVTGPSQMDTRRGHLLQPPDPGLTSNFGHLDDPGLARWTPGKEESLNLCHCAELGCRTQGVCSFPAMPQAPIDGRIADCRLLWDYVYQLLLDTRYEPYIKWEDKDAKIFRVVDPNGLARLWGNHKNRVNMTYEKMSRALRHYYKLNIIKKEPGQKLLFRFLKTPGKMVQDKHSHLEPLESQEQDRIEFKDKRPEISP", "conditions": "protein: recombinant; tags: N-terminal GST; dsDNA, one strand shown", "procedure,_shortened": "as §1"}, "[8]": {"target": "T7, ELK1 (Homo sapiens, UniProt P19419 1-428)", "T7 sequence": "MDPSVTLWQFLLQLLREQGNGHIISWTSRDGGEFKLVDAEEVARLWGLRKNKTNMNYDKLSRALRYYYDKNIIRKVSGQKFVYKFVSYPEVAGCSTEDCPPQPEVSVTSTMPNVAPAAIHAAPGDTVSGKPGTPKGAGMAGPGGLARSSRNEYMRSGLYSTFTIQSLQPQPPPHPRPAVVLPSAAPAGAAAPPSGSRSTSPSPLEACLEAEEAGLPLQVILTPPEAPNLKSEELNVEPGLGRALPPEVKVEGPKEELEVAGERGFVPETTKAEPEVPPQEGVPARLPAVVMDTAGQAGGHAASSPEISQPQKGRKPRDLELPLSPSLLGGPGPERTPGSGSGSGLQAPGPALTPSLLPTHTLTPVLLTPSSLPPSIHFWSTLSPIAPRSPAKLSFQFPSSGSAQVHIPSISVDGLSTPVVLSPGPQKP", "conditions": "protein: recombinant; tags: N-terminal GST; dsDNA, one strand shown", "procedure,_shortened": "as §1"}, "[9]": {"target": "T8, ERG (Homo sapiens, UniProt P11308 1-479)", "T8 sequence": "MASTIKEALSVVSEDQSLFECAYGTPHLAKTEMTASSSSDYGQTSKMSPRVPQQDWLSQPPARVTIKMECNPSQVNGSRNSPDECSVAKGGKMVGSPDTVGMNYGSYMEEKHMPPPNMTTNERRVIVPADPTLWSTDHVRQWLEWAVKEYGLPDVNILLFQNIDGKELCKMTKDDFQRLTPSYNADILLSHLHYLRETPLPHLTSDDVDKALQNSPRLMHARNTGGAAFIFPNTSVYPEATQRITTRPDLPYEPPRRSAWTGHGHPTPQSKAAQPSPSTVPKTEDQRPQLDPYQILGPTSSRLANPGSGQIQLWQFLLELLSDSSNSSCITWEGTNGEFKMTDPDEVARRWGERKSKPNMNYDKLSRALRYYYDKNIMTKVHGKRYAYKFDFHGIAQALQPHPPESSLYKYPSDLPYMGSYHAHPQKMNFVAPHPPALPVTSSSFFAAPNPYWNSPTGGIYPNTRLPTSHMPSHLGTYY", "conditions": "protein: recombinant; tags: N-terminal GST; dsDNA, one strand shown", "procedure,_shortened": "as §1"}, "[10]": {"target": "T9, EHF (Homo sapiens, UniProt Q9NZC4 1-300)", "T9 sequence": "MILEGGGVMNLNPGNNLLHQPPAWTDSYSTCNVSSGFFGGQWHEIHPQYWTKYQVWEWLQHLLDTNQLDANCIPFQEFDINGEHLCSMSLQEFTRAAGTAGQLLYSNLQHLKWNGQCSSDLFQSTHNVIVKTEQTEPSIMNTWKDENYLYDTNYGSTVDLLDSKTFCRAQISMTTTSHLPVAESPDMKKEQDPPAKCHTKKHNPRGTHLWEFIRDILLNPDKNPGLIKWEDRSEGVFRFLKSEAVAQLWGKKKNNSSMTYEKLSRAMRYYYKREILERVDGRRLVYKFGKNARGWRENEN", "conditions": "protein: recombinant; tags: N-terminal GST; dsDNA, one strand shown", "procedure,_shortened": "as §1"}, "[11]": {"target": "SPI1 (Homo sapiens, UniProt P17947 1-270)", "conditions": "protein: recombinant; tags: N-terminal GST; dsDNA, one strand shown", "procedure,_shortened": "as §1"}, "[12]": {"target": "T10, ELK3 (Homo sapiens, UniProt P41970 1-407)", "T10 sequence": "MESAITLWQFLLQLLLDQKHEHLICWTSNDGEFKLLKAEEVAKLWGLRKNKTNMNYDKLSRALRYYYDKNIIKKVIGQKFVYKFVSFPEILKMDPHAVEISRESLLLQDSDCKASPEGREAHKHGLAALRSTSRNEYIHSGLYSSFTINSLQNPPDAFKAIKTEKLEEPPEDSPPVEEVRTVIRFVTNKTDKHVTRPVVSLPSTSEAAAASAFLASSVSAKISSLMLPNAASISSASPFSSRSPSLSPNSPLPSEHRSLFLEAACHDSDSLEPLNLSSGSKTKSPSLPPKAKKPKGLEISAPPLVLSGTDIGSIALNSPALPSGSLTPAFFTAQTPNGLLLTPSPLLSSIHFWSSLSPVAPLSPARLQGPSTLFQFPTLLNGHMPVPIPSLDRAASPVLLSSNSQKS", "conditions": "protein: recombinant; tags: N-terminal GST; dsDNA, one strand shown", "procedure,_shortened": "as §1"}, "[13]": {"target": "ELF4 (Homo sapiens, UniProt Q99607 1-663)", "sequence (Q99607 whole entry)": "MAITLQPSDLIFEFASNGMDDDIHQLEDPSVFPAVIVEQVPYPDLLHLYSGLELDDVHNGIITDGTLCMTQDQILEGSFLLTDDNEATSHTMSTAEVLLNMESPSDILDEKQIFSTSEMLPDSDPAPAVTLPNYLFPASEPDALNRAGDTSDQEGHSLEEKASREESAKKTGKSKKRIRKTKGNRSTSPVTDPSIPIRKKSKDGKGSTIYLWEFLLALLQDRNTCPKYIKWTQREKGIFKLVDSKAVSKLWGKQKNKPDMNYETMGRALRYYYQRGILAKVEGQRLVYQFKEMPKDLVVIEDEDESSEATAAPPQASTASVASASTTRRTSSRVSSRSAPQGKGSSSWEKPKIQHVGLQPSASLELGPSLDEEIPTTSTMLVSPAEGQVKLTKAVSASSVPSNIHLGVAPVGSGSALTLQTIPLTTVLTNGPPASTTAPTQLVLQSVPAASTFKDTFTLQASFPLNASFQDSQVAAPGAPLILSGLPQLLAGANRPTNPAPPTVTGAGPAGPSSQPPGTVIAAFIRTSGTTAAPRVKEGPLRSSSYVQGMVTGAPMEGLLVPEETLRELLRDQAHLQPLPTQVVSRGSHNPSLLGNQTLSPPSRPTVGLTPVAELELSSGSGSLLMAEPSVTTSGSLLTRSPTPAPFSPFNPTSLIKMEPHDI", "conditions": "protein: recombinant; tags: N-terminal GST; dsDNA, one strand shown", "procedure,_shortened": "as §1"}, "[14]": {"target": "ETV6 (Homo sapiens, UniProt P41212 1-452)", "sequence (P41212 whole entry)": "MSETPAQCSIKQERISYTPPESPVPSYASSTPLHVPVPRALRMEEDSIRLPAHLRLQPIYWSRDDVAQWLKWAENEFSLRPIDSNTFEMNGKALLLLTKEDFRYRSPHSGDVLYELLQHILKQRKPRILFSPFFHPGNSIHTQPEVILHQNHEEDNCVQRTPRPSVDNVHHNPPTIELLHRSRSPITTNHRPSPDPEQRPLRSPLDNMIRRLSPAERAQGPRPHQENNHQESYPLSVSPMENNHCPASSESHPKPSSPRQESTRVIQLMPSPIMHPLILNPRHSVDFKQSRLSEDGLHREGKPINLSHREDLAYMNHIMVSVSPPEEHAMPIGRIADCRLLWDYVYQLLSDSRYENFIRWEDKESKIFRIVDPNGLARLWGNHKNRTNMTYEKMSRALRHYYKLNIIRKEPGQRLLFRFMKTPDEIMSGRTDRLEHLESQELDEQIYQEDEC", "conditions": "protein: recombinant; tags: N-terminal GST; dsDNA, one strand shown", "procedure,_shortened": "as §1"}, "[15]": {"target": "HSF1 (Homo sapiens, UniProt Q00613 1-529)", "sequence (Q00613 whole entry)": "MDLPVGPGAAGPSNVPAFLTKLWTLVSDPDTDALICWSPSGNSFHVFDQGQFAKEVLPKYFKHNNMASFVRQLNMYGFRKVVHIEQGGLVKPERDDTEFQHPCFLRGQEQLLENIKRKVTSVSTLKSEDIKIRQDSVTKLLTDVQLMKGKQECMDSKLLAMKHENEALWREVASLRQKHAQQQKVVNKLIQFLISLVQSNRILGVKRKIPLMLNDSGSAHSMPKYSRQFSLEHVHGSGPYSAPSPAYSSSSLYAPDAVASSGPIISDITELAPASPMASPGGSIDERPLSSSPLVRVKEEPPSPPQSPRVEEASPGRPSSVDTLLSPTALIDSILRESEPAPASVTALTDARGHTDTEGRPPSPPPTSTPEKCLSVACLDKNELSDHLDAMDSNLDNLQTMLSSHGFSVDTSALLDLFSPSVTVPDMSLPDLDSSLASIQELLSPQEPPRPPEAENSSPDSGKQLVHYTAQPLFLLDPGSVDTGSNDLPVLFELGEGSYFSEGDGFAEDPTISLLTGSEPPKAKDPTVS", "conditions": "protein: recombinant; tags: N-terminal GST; chain copies: 3; dsDNA, one strand shown", "procedure,_shortened": "as §1"}}, "data": [{"sequence": "GCGTTG", "values": [{"measurement": "binding signal", "setting": "[1]", "value": "1.1 fold enrichment (6-mer frequency, TF over GST control)"}, {"measurement": "binding signal", "setting": "[2]", "value": "1.01 fold enrichment (6-mer frequency, TF over GST control)"}, {"measurement": "binding signal", "setting": "[3]", "value": "1.03 fold enrichment (6-mer frequency, TF over GST control)"}, {"measurement": "binding signal", "setting": "[4]", "value": "1.01 fold enrichment (6-mer frequency, TF over GST control)"}, {"measurement": "binding signal", "setting": "[5]", "value": "1.12 fold enrichment (6-mer frequency, TF over GST control)"}, {"measurement": "binding signal", "setting": "[6]", "value": "1.03 fold enrichment (6-mer frequency, TF over GST control)"}, {"measurement": "binding signal", "setting": "[7]", "value": "1.01 fold enrichment (6-mer frequency, TF over GST control)"}]}, {"sequence": "CCATGG", "values": [{"measurement": "binding signal", "setting": "[1]", "value": "1.08 fold enrichment (6-mer frequency, TF over GST control)"}, {"measurement": "binding signal", "setting": "[8]", "value": "1.05 fold enrichment (6-mer frequency, TF over GST control)"}, {"measurement": "binding signal", "setting": "[9]", "value": "1.08 fold enrichment (6-mer frequency, TF over GST control)"}, {"measurement": "binding signal", "setting": "[2]", "value": "1 fold enrichment (6-mer frequency, TF over GST control)"}, {"measurement": "binding signal", "setting": "[10]", "value": "1.06 fold enrichment (6-mer frequency, TF over GST control)"}, {"measurement": "binding signal", "setting": "[11]", "value": "1.05 fold enrichment (6-mer frequency, TF over GST control)"}, {"measurement": "binding signal", "setting": "[12]", "value": "1.06 fold enrichment (6-mer frequency, TF over GST control)"}, {"measurement": "binding signal", "setting": "[13]", "value": "1.06 fold enrichment (6-mer frequency, TF over GST control)"}, {"measurement": "binding signal", "setting": "[4]", "value": "1.05 fold enrichment (6-mer frequency, TF over GST control)"}, {"measurement": "binding signal", "setting": "[6]", "value": "1.02 fold enrichment (6-mer frequency, TF over GST control)"}, {"measurement": "binding signal", "setting": "[14]", "value": "1.03 fold enrichment (6-mer frequency, TF over GST control)"}]}, {"sequence": "GCCAGA", "values": [{"measurement": "binding signal", "setting": "[15]", "value": "1.02 fold enrichment (6-mer frequency, TF over GST control)"}]}]}
